Reference: ChEMBL document CHEMBL3988442, “University of Dundee, Small-Polar-MMV Screening Library” (2021)

The molecules below were run against T1, Tyrosyl-tRNA synthetase, putative (Trypanosoma cruzi (strain CL Brener)) (UniProt Q4DSP6) (assay: Trypanosoma cruzi tyrosyl tRNA synthetase (TcYRS) _High Tyrosine SOP). Conditions: 30 µM.
T1 sequence (whole entry): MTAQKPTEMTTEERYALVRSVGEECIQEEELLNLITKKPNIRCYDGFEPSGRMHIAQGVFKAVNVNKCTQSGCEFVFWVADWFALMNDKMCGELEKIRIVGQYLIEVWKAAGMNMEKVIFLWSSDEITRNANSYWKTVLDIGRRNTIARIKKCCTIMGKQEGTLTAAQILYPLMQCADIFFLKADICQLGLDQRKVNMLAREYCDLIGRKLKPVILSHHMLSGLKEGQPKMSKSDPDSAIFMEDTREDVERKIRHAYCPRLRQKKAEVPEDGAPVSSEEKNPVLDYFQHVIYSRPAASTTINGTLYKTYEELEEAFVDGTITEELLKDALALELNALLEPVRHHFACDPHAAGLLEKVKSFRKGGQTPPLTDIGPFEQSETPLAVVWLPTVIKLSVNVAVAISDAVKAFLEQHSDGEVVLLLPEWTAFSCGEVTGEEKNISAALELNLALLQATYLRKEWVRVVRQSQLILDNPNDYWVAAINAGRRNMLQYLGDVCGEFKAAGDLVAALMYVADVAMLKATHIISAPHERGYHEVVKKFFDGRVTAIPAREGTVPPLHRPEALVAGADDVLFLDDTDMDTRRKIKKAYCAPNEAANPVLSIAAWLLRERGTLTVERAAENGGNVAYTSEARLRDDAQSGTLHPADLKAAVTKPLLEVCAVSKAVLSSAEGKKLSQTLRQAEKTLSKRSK
Type: functional
Parameters: scale not given: direction of the effect not stated beside the values

SMILES | Percent Effect
CC(=O)N1CCCC(Cc2cncc(Br)c2)CC1 (stereo not given) | 5.38%
COc1ccc(C(CNC(=O)Nc2cn[nH]c2)N2CCOCC2)cc1 (stereo not given) | 10.5%
Cc1cn2c(n1)CCC(NC(=O)c1ccc(CS(C)(=O)=O)cc1)C2 (stereo not given) | 5.39%
Cc1cc(NC(=O)NCc2ccccc2OC(F)F)n(C)n1 | 3.12%
CN(C)CCNC(=O)CNC(=O)N1CCc2c([nH]c3ccc(Cl)cc23)C1 | -1.06%
CN(Cc1cscn1)C1CCCN(Cc2noc(C3CC3)n2)C1 (stereo not given) | 7.39%
Nc1nc2c(c(=O)[nH]1)CCN(C(=O)c1cccc3nccnc13)C2 | 4.3%
Cc1cccc(CNC(CN2CCN(C)CC2)c2ccccc2)c1 (stereo not given) | 5.38%
CS(=O)(=O)N1CCCCCC1C1CCN(c2ncccc2C#N)CC1 (stereo not given) | 0.49%
Cc1cccc(C(=O)NCCCN2CCN(c3ccccc3)CC2)c1 | 1.06%
CCOc1ccc(-c2ccnc(CC)n2)cc1C(=O)O | 8.99%
CS(=O)(=O)N1CCc2c(cccc2NC(=O)CC(F)(F)F)C1 | 4.25%
COc1ccccc1Oc1ncccc1CNC(=O)C(C)N1CCCC1 (stereo not given) | 4.21%
CCOc1ccnc(N2CCN(C(=O)c3cccnc3O)CC2)n1 | 15.3%
CC(C)c1nn(C)c(Cl)c1CNCc1ccc2c(c1)OCCO2 | 5.42%
CC(C)COC(C)C(=O)NCc1cc(F)cc(F)c1 (stereo not given) | 2.86%
Cc1nc(CN2CCOC(CNc3cccnn3)C2)cs1 (stereo not given) | 14.3%
CCS(=O)(=O)N1CCC(c2nnc(Cn3cccn3)n2C2CC2)CC1 | 2.1%
OC[C@H]1CC[C@]2(CC1)CN(Cc1ccccn1)Cc1ccccc1O2 | 5.38%
O=C(Cc1cccc(F)c1)N1CCCCC1c1ccn2ccnc2n1 (stereo not given) | -4.3%

SMILES | Percent Effect
NC(=O)Nc1cccc(Oc2ccccn2)c1 | 3.19%
CC(c1cccnc1)N(C)Cc1csc(-c2ccccn2)n1 (stereo not given) | 5.38%
c1cnnc(NCC2CN(Cc3cccc4c3OCCO4)CCO2)c1 (stereo not given) | 10.7%
COc1cccc(COCC(=O)N2CCCC(n3ccnc3)C2)c1 (stereo not given) | 6.4%
CC(C)C(=O)N1CCN(C(=O)c2cc(C(C)C)on2)[C@H]2CS(=O)(=O)C[C@H]21 | 0%
CC(NC(=O)NCCN1CCCCCC1=O)c1nncn1C (stereo not given) | 7.92%
CN1N=C(C(=O)NCc2ccc3c(c2)CCCN3C)CCC1=O | 6.25%
O=C(O)c1coc(COc2cccc(F)c2)n1 | 5.38%
Cn1cccc1C(=O)N1CCC2(CC1)CN(c1ccccn1)CCO2 | -2.15%
Cc1nc2c(c(C)c1CC(=O)Nc1ccc(Cl)cc1)c(=O)[nH]n2C | 3.83%
COCCC(=O)N1C[C@@H]2COC[C@]2(COCc2cccnc2)C1 | -1.06%
O=C(NC1CC1)[C@@H]1CCO[C@@H]2CCN(Cc3ccsc3)C[C@H]21 | 0%
Cn1cccc1C(=O)N[C@@H]1CN(CC2CC2)[C@@H]2COC[C@@H]21 | 1.04%
O=C(c1cc(F)ccc1F)C1CCN(C(=O)c2cccnc2O)CC1 | 1.91%
CC(C)=CCN1CCOC(Cn2nc(C)cc2C)C1 (stereo not given) | 3.43%
CCOc1cccc(CNc2ccccc2C(=O)OC)c1O | 3.17%
Cc1ccc(C(=O)N2CCC3(CC2)NC(=O)CC3c2ccccc2)cn1 (stereo not given) | 2.08%
Cc1nnc2n1CCN(C(=O)c1cc(C)n(-c3ccccn3)c1C)C2 | 4.43%
Cc1cccc(-n2cc(C(=O)N3CCCC(n4ccnc4)C3)nn2)c1 (stereo not given) | 1.91%
O=C1CCCN1Cc1ncn2c1CN(C(=O)c1cccc(F)c1)CCC2 | 8.6%

Each molecule was assayed against T1, Tyrosyl-tRNA synthetase, putative (Trypanosoma cruzi (strain CL Brener)) (assay: Trypanosoma cruzi tyrosyl tRNA synthetase (TcYRS) SOP). Conditions: 30 µM.
Type: functional
Parameters: scale not given: direction of the effect not stated beside the values

SMILES | Percent Effect
CC(=O)N1CCCC(Cc2cncc(Br)c2)CC1 (stereo not given) | 6.49%
COc1ccc(C(CNC(=O)Nc2cn[nH]c2)N2CCOCC2)cc1 (stereo not given) | 25.9%
Cc1cn2c(n1)CCC(NC(=O)c1ccc(CS(C)(=O)=O)cc1)C2 (stereo not given) | 12.2%
Cc1cc(NC(=O)NCc2ccccc2OC(F)F)n(C)n1 | 2.53%
CN(C)CCNC(=O)CNC(=O)N1CCc2c([nH]c3ccc(Cl)cc23)C1 | -7.69%
CN(Cc1cscn1)C1CCCN(Cc2noc(C3CC3)n2)C1 (stereo not given) | 28.4%
Nc1nc2c(c(=O)[nH]1)CCN(C(=O)c1cccc3nccnc13)C2 | 8.64%
Cc1cccc(CNC(CN2CCN(C)CC2)c2ccccc2)c1 (stereo not given) | 11.1%
CS(=O)(=O)N1CCCCCC1C1CCN(c2ncccc2C#N)CC1 (stereo not given) | 0%
Cc1cccc(C(=O)NCCCN2CCN(c3ccccc3)CC2)c1 | 8.97%
CCOc1ccc(-c2ccnc(CC)n2)cc1C(=O)O | -2.44%
CS(=O)(=O)N1CCc2c(cccc2NC(=O)CC(F)(F)F)C1 | 10.4%
COc1ccccc1Oc1ncccc1CNC(=O)C(C)N1CCCC1 (stereo not given) | 12.8%
CCOc1ccnc(N2CCN(C(=O)c3cccnc3O)CC2)n1 | 26.6%
CC(C)c1nn(C)c(Cl)c1CNCc1ccc2c(c1)OCCO2 | 16.1%
CC(C)COC(C)C(=O)NCc1cc(F)cc(F)c1 (stereo not given) | 2.35%
Cc1nc(CN2CCOC(CNc3cccnn3)C2)cs1 (stereo not given) | 6.17%
CCS(=O)(=O)N1CCC(c2nnc(Cn3cccn3)n2C2CC2)CC1 | 7.69%
OC[C@H]1CC[C@]2(CC1)CN(Cc1ccccn1)Cc1ccccc1O2 | 3.9%
O=C(Cc1cccc(F)c1)N1CCCCC1c1ccn2ccnc2n1 (stereo not given) | -9.09%

SMILES | Percent Effect
NC(=O)Nc1cccc(Oc2ccccn2)c1 | 2.6%
CC(c1cccnc1)N(C)Cc1csc(-c2ccccn2)n1 (stereo not given) | 15%
c1cnnc(NCC2CN(Cc3cccc4c3OCCO4)CCO2)c1 (stereo not given) | 24.4%
COc1cccc(COCC(=O)N2CCCC(n3ccnc3)C2)c1 (stereo not given) | 11.1%
CC(C)C(=O)N1CCN(C(=O)c2cc(C(C)C)on2)[C@H]2CS(=O)(=O)C[C@H]21 | 7.69%
CC(NC(=O)NCCN1CCCCCC1=O)c1nncn1C (stereo not given) | 15.8%
CN1N=C(C(=O)NCc2ccc3c(c2)CCCN3C)CCC1=O | 10.1%
O=C(O)c1coc(COc2cccc(F)c2)n1 | 16.1%
Cn1cccc1C(=O)N1CCC2(CC1)CN(c1ccccn1)CCO2 | -1.24%
Cc1nc2c(c(C)c1CC(=O)Nc1ccc(Cl)cc1)c(=O)[nH]n2C | 13.6%
COCCC(=O)N1C[C@@H]2COC[C@]2(COCc2cccnc2)C1 | 8.97%
O=C(NC1CC1)[C@@H]1CCO[C@@H]2CCN(Cc3ccsc3)C[C@H]21 | 0%
Cn1cccc1C(=O)N[C@@H]1CN(CC2CC2)[C@@H]2COC[C@@H]21 | 7.5%
O=C(c1cc(F)ccc1F)C1CCN(C(=O)c2cccnc2O)CC1 | 9.41%
CC(C)=CCN1CCOC(Cn2nc(C)cc2C)C1 (stereo not given) | 17.1%
CCOc1cccc(CNc2ccccc2C(=O)OC)c1O | 7.69%
Cc1ccc(C(=O)N2CCC3(CC2)NC(=O)CC3c2ccccc2)cn1 (stereo not given) | 5%
Cc1nnc2n1CCN(C(=O)c1cc(C)n(-c3ccccn3)c1C)C2 | 13.6%
Cc1cccc(-n2cc(C(=O)N3CCCC(n4ccnc4)C3)nn2)c1 (stereo not given) | 11.8%
O=C1CCCN1Cc1ncn2c1CN(C(=O)c1cccc(F)c1)CCC2 | 16.1%
